# Results from PMC11006913.
# Experiments:
# Assay in all cases: PBM; 200 nM protein, PBS
# Settings in all cases: dsDNA, one strand shown
# [1] = biological target: SHOX (Homo sapiens, UniProt O15266 103-189)
# [2] = biological target: HOXD13 (Homo sapiens, UniProt P35453 263-343, T313R)
# [3] = biological target: SHOX (Homo sapiens, UniProt O15266 103-189, R173C)
# [4] = biological target: HOXD13 (Homo sapiens, UniProt P35453 263-343)
# [5] = biological target: HOXD13 (Homo sapiens, UniProt P35453 263-343, T313A)
# [6] = biological target: HOXC10 (Homo sapiens, UniProt Q9NYD6 254-340, K271E)
# [7] = biological target: ALX3 (Homo sapiens, UniProt O95076 139-225, N203Q)
# [8] = biological target: ALX3 (Homo sapiens, UniProt O95076 139-225)
# [9] = biological target: VAX1 (Homo sapiens, UniProt Q5SQQ9 86-172)
# [10] = biological target: ALX3 (Homo sapiens, UniProt O95076 139-225, L168Q)
# [11] = biological target: ALX3 (Homo sapiens, UniProt O95076 139-225, L168V)
# [12] = biological target: VAX1 (Homo sapiens, UniProt Q5SQQ9 86-172, T142I)
# [13] = biological target: ALX3 (Homo sapiens, UniProt O95076 139-225, N203S)
# [14] = biological target: VAX1 (Homo sapiens, UniProt Q5SQQ9 86-172, K157R)
# Sequence of VAX1 (Homo sapiens, UniProt Q5SQQ9 86-172, K157R) (Q5SQQ9 86-172 K157R): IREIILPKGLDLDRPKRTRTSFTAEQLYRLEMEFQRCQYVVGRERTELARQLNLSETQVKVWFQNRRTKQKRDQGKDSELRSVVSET
# Sequence of HOXD13 (Homo sapiens, UniProt P35453 263-343) (P35453 263-343): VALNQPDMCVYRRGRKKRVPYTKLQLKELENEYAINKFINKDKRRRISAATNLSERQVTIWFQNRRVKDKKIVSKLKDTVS
# Sequence of SHOX (Homo sapiens, UniProt O15266 103-189) (O15266 103-189): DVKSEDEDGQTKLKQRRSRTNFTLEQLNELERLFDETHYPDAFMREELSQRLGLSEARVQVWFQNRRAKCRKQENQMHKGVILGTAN
# Sequence of HOXD13 (Homo sapiens, UniProt P35453 263-343, T313A) (P35453 263-343 T313A): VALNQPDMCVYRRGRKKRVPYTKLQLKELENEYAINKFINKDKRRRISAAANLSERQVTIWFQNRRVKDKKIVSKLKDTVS
# Sequence of SHOX (Homo sapiens, UniProt O15266 103-189, R173C) (O15266 103-189 R173C): as the sequence (O15266 103-189) above, with R71C counted along it
# Sequence of HOXD13 (Homo sapiens, UniProt P35453 263-343, T313R) (P35453 263-343 T313R): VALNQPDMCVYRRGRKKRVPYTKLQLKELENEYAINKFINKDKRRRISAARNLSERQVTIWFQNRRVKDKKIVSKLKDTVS
# Sequence of ALX3 (Homo sapiens, UniProt O95076 139-225, N203Q) (O95076 139-225 N203Q): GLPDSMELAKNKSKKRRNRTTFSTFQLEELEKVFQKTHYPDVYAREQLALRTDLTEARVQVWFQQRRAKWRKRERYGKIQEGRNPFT
# Sequence of ALX3 (Homo sapiens, UniProt O95076 139-225) (O95076 139-225): as the sequence (O95076 139-225 N203Q) above, with Q65N counted along it
# Sequence of VAX1 (Homo sapiens, UniProt Q5SQQ9 86-172, T142I) (Q5SQQ9 86-172 T142I): as the sequence (Q5SQQ9 86-172 K157R) above, with T57I, R72K counted along it
# Sequence of VAX1 (Homo sapiens, UniProt Q5SQQ9 86-172) (Q5SQQ9 86-172): as the sequence (Q5SQQ9 86-172 K157R) above, with R72K counted along it
# Sequence of ALX3 (Homo sapiens, UniProt O95076 139-225, L168V) (O95076 139-225 L168V): as the sequence (O95076 139-225 N203Q) above, with L30V, Q65N counted along it
# Sequence of ALX3 (Homo sapiens, UniProt O95076 139-225, L168Q) (O95076 139-225 L168Q): as the sequence (O95076 139-225 N203Q) above, with L30Q, Q65N counted along it
# Sequence of ALX3 (Homo sapiens, UniProt O95076 139-225, N203S) (O95076 139-225 N203S): as the sequence (O95076 139-225 N203Q) above, with Q65S counted along it
# Sequence of HOXC10 (Q9NYD6 254-340 K271E): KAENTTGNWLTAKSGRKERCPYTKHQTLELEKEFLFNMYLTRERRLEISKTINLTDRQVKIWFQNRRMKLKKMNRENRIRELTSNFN
sequence,measurement,setting,value
AGGGCAGC,binding signal,[1],"6.98 upbm affinity estimate (log intensity, higher = more binding, comparable within an allelic series)"
same,binding signal,[2],"9.54 upbm affinity estimate (log intensity, higher = more binding, comparable within an allelic series)"
same,binding signal,[3],"7.18 upbm affinity estimate (log intensity, higher = more binding, comparable within an allelic series)"
same,binding signal,[4],"9.49 upbm affinity estimate (log intensity, higher = more binding, comparable within an allelic series)"
same,binding signal,[5],"9.66 upbm affinity estimate (log intensity, higher = more binding, comparable within an allelic series)"
CCGAAGCG,binding signal,[1],"7.16 upbm affinity estimate (log intensity, higher = more binding, comparable within an allelic series)"
same,binding signal,[3],"7.24 upbm affinity estimate (log intensity, higher = more binding, comparable within an allelic series)"
CCGGGAAA,binding signal,[1],"7.25 upbm affinity estimate (log intensity, higher = more binding, comparable within an allelic series)"
same,binding signal,[3],"7.26 upbm affinity estimate (log intensity, higher = more binding, comparable within an allelic series)"
AGCCGCCG,binding signal,[1],"7.12 upbm affinity estimate (log intensity, higher = more binding, comparable within an allelic series)"
same,binding signal,[2],"9.48 upbm affinity estimate (log intensity, higher = more binding, comparable within an allelic series)"
same,binding signal,[3],"7.19 upbm affinity estimate (log intensity, higher = more binding, comparable within an allelic series)"
same,binding signal,[4],"9.52 upbm affinity estimate (log intensity, higher = more binding, comparable within an allelic series)"
same,binding signal,[5],"9.57 upbm affinity estimate (log intensity, higher = more binding, comparable within an allelic series)"
TCGCGCGA,binding signal,[1],"7.38 upbm affinity estimate (log intensity, higher = more binding, comparable within an allelic series)"
same,binding signal,[3],"7.28 upbm affinity estimate (log intensity, higher = more binding, comparable within an allelic series)"
GGCCAGAC,binding signal,[1],"7.3 upbm affinity estimate (log intensity, higher = more binding, comparable within an allelic series)"
same,binding signal,[3],"7.26 upbm affinity estimate (log intensity, higher = more binding, comparable within an allelic series)"
CGGCCTGA,binding signal,[1],"7.33 upbm affinity estimate (log intensity, higher = more binding, comparable within an allelic series)"
same,binding signal,[3],"7.17 upbm affinity estimate (log intensity, higher = more binding, comparable within an allelic series)"
AGTTTATG,binding signal,[1],"8.25 upbm affinity estimate (log intensity, higher = more binding, comparable within an allelic series)"
same,binding signal,[2],"10.7 upbm affinity estimate (log intensity, higher = more binding, comparable within an allelic series)"
same,binding signal,[4],"11.9 upbm affinity estimate (log intensity, higher = more binding, comparable within an allelic series)"
same,binding signal,[6],"11.1 upbm affinity estimate (log intensity, higher = more binding, comparable within an allelic series)"
same,binding signal,[5],"11.5 upbm affinity estimate (log intensity, higher = more binding, comparable within an allelic series)"
GGACGTCC,binding signal,[1],"7.52 upbm affinity estimate (log intensity, higher = more binding, comparable within an allelic series)"
same,binding signal,[7],"7.88 upbm affinity estimate (log intensity, higher = more binding, comparable within an allelic series)"
same,binding signal,[3],"7.3 upbm affinity estimate (log intensity, higher = more binding, comparable within an allelic series)"
same,binding signal,[8],"7.9 upbm affinity estimate (log intensity, higher = more binding, comparable within an allelic series)"
same,binding signal,[9],"7.88 upbm affinity estimate (log intensity, higher = more binding, comparable within an allelic series)"
same,binding signal,[10],"7.79 upbm affinity estimate (log intensity, higher = more binding, comparable within an allelic series)"
same,binding signal,[11],"7.85 upbm affinity estimate (log intensity, higher = more binding, comparable within an allelic series)"
same,binding signal,[12],"7.46 upbm affinity estimate (log intensity, higher = more binding, comparable within an allelic series)"
same,binding signal,[13],"7.79 upbm affinity estimate (log intensity, higher = more binding, comparable within an allelic series)"
same,binding signal,[14],"7.64 upbm affinity estimate (log intensity, higher = more binding, comparable within an allelic series)"
CCGCGGCC,binding signal,[1],"7.18 upbm affinity estimate (log intensity, higher = more binding, comparable within an allelic series)"
same,binding signal,[3],"7.17 upbm affinity estimate (log intensity, higher = more binding, comparable within an allelic series)"
AAGGCTCC,binding signal,[1],"7.08 upbm affinity estimate (log intensity, higher = more binding, comparable within an allelic series)"
same,binding signal,[3],"7.1 upbm affinity estimate (log intensity, higher = more binding, comparable within an allelic series)"
GCCAGGGA,binding signal,[1],"7.22 upbm affinity estimate (log intensity, higher = more binding, comparable within an allelic series)"
same,binding signal,[3],"7.13 upbm affinity estimate (log intensity, higher = more binding, comparable within an allelic series)"
CTGAGGCA,binding signal,[1],"7.29 upbm affinity estimate (log intensity, higher = more binding, comparable within an allelic series)"
same,binding signal,[3],"7.31 upbm affinity estimate (log intensity, higher = more binding, comparable within an allelic series)"
ACCTGAGG,binding signal,[1],"7.18 upbm affinity estimate (log intensity, higher = more binding, comparable within an allelic series)"
same,binding signal,[3],"7.27 upbm affinity estimate (log intensity, higher = more binding, comparable within an allelic series)"
GAACGCGC,binding signal,[1],"7.22 upbm affinity estimate (log intensity, higher = more binding, comparable within an allelic series)"
same,binding signal,[3],"7.23 upbm affinity estimate (log intensity, higher = more binding, comparable within an allelic series)"
CAATCTTC,binding signal,[1],"7.99 upbm affinity estimate (log intensity, higher = more binding, comparable within an allelic series)"
same,binding signal,[3],"7.51 upbm affinity estimate (log intensity, higher = more binding, comparable within an allelic series)"
CAACCAGC,binding signal,[1],"7.2 upbm affinity estimate (log intensity, higher = more binding, comparable within an allelic series)"
same,binding signal,[3],"7.18 upbm affinity estimate (log intensity, higher = more binding, comparable within an allelic series)"
GCGTTAAA,binding signal,[1],"8.14 upbm affinity estimate (log intensity, higher = more binding, comparable within an allelic series)"
same,binding signal,[3],"7.56 upbm affinity estimate (log intensity, higher = more binding, comparable within an allelic series)"
GCCTATTA,binding signal,[1],"10.8 upbm affinity estimate (log intensity, higher = more binding, comparable within an allelic series)"
same,binding signal,[3],"8.45 upbm affinity estimate (log intensity, higher = more binding, comparable within an allelic series)"
CCGGGACG,binding signal,[1],"7.24 upbm affinity estimate (log intensity, higher = more binding, comparable within an allelic series)"
same,binding signal,[3],"7.27 upbm affinity estimate (log intensity, higher = more binding, comparable within an allelic series)"
